Counter-ions that a name gives are not always drawn.
Each compound was assayed on replication-induced senescent mouse newborn dermal fibroblasts (NBF) (assay: relative cell viability of senescent cells (fraction); higher = less killing of senescent cells). Settings: 1 µM; 3 days.
Description: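 Replication-induced senescent newborn mouse skin fibroblasts (NBFs) in 24-well plates were treated with a Selleck FDA-approved drug library at 1 µM for 3 days.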
With COc1ccc([C@@H]2Sc3ccccc3N(CCN(C)C)C(=O)[C@@H]2OC(C)=O)cc1 [Diltiazem HCl] the relative cell viability was 1.09.
In the case of CCOC(=O)C1=C(C)NC(C)=C(C(=O)OC)C1c1cccc(Cl)c1Cl (centres undefined) [Felodipine], the relative cell viability is reported as 1.
In the case of Cn1cnc([N+](=O)[O-])c1Sc1ncnc2[nH]cnc12 [Azathioprine], the relative cell viability is reported as 0.986.
Work on COc1cc2nccc(Oc3ccc(NC(=O)NC4CC4)c(Cl)c3)c2cc1C(N)=O [Lenvatinib (E7080)] yielded a relative cell viability of 0.123.
In the case of CS(=O)(=O)c1ccc(C(=O)Nc2ccc(Cl)c(-c3ccccn3)c2)c(Cl)c1 [Vismodegib (GDC-0449)], the relative cell viability is reported as 0.521.
In the case of CCN(CC)C(=S)SSC(=S)N(CC)CC [Disulfiram], the relative cell viability is reported as 1.13.
In the case of O=C(O)/C=C/c1ccc(Cn2ccnc2)cc1 [Ozagrel], the relative cell viability is reported as 1.02.
Work on CC(C)Cn1cnc2c(N)nc3ccccc3c21 [Imiquimod] yielded a relative cell viability of 0.273.
Compound CCN(CC)CCNC(=O)c1c(C)[nH]c(/C=C2\C(=O)Nc3ccc(F)cc32)c1C [Sunitinib Malate] has a relative cell viability of 1.1.
Compound O=C(C1CCCCC1)N1CC(=O)N2CCc3ccccc3C2C1 (centres undefined) [Praziquantel] has a relative cell viability of 1.07.
COCCc1ccc(OCC(O)CNC(C)C)cc1 (centres undefined) [Metoprolol Tartrate] gave a relative cell viability of 1.1.
In the case of CCOC(=O)C1=C(COCCN)NC(C)=C(C(=O)OC)C1c1ccccc1Cl (centres undefined) [Amlodipine Besylate], the relative cell viability is reported as 0.987.
C#Cc1cccc(Nc2ncnc3cc(OCCOC)c(OCCOC)cc23)c1 [Erlotinib HCl (OSI-744)] showed a relative cell viability of 0.672.
In the case of CNC(=C[N+](=O)[O-])NCCSCc1csc(CN(C)C)n1 [Nizatidine], the relative cell viability is reported as 0.956.

Source: the supplement of paper PMC7184167
